# Bioassay records: PubChem, several laboratories
# SRC2 inh = inhibition of GAL4-SRC2 driven luciferase reporter, primary screen, SRC2 inhibitor project, cell-based, luminescence. actives 0.17% (n = 370,000). HEK293 GAL4-SRC2 luciferase reporter. inhibition, % at 9 µM. Nuclear receptor coactivator 2 (Homo sapiens), Q15596. AID 651957, 2012;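 active = inhibition above the mean inhibition of all tested compounds plus 3 SD, set per campaign, cut at about 52% in these data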
# Gli-Sufu block = Gli-Sufu pathway antagonists, primary screen, luciferase luminescence, Sufu-KO-LIGHT cells, uHTS | actives 0.74% (n = 340,000) | inhibition, % at 5 µM | Sufu-KO-LIGHT fibroblasts, Gli luciferase reporter luminescence | AID 588413, 2011;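 active = inhibition above about 55%, limit read from the data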
# Shn3 inh set2 = reduction of Shn3 3'UTR firefly luciferase signal, primary screen, Schnurri-3 inhibitor project, cell-based, Clone20 osteoblasts, set 2 | Clone20 osteoblast Shn3 3'UTR firefly luciferase, 24 h | actives 0.52% (n = 360,000) | inhibition, % at 12.5 µM | AID 588674, 2011;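 active = mean inhibition of at least 75% with every replicate also reaching 75%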
# NCOA1 inh = SRC1 coactivator transcriptional activity inhibitors, primary screen, cell-based, luminescence | Nuclear receptor coactivator 1 (Homo sapiens), Q15788 | HEK293 GAL4-SRC1 luciferase reporter | inhibition, % at 3.6 µM | actives 0.12% (n = 360,000) | AID 588354, 2011;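 active = inhibition above the campaign mean plus 3 SD, with each screening campaign given its own cutoff, cut at about 60% in these data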
# NR5A2 inv ag = LRH-1 (NR5A2) inverse agonists, primary screen, cell-based, luminescence, HEK293T, StAR-luciferase reporter. Nuclear receptor subfamily 5 group A member 2 (Homo sapiens), O00482. LRH-1 transfected, 24 h. inhibition, % at 3.6 µM. actives 0.13% (n = 360,000). AID 602396, 2012;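 active = inhibition above the mean inhibition of all tested compounds plus 3 SD, cut at about 73% in these data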
# SRC3 inh = SRC3 coactivator transcriptional activity inhibitors, primary screen, cell-based, luminescence; Nuclear receptor coactivator 3 (Homo sapiens), Q9Y6Q9; HEK293 GAL4-SRC3 luciferase reporter; actives 0.17% (n = 360,000); inhibition, % at 3.6 µM;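 active = inhibition above a per-campaign cutoff, the mean of all compounds plus 3 SD, cut at about 60% in these data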;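 also: higher means less SRC3-driven luciferase light from the GAL4 reporter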
# A number is an active result; - = inactive; ? = inconclusive; . = not tested or not shown. This is a sample that favours compounds with a hit; in the whole collection about 1.1% have one here.
SMILES,SRC2 inh,Gli-Sufu block,Shn3 inh set2,NCOA1 inh,NR5A2 inv ag,SRC3 inh
O=C(Nc1ccc2nc3n(c(=O)c2c1)CCCC3)c1cccc([N+](=O)[O-])c1,-,-,-,-,-,-
COC(=O)C1CN(Cc2cn(CCOC(C)=O)nn2)CCS(=O)(=O)N1Cc1ccccc1 (stereo unspecified),-,.,.,.,.,.
O=C(NC1CCCCN(Cc2cccc(C(F)(F)F)c2)C1=O)c1cccc(F)c1 (stereo unspecified),-,.,.,.,.,.
COc1ccc(/C=N/NC(=O)c2nc(-c3ccccc3)n(-c3ccccc3)n2)cc1,-,-,-,-,-,-
O=C(NC1CCCCN(Cc2cccc(Cl)c2)C1=O)c1ccc(Cl)cc1Cl (stereo unspecified),-,.,.,.,.,.
COc1ccc(C(NC(=O)c2cccnc2)c2cc(Cl)c3cccnc3c2O)cc1OC (stereo unspecified),-,-,92.5,-,-,-
Cc1cc(C)cc(N2CCCn3c2nc2c3c(=O)n(CC(=O)OCc3ccccc3)c(=O)n2C)c1,.,-,-,-,-,-
CC(=O)NC(c1ccc(C)cc1)c1cc(Cl)c2cccnc2c1O (stereo unspecified),-,-,87.4,-,-,-
COc1ccccc1NC(=O)CSc1nc2ccccc2c(=O)n1C,-,-,-,-,-,-
C=CCn1c(O)c(C2=c3ccccc3=NC2=O)c2ccccc21,-,-,-,-,-,-
COc1ccc(C(=O)/C=C/C(=O)N(CC(=O)NC2CCCCC2)Cc2ccccc2)c(O)c1,-,-,95,-,-,-
C=C1C(=O)[C@]23C[C@H]1CCC2[C@]1(C)CCC[C@@](C)(C(=O)O)C1C[C@@H]3O (stereo partly specified),-,.,89,-,-,-
COc1ccc(-c2nnn(CC(=O)Nc3ccc4c(c3)OCCO4)n2)cc1OC,.,-,85,-,-,-
CC(C)(C)C(=O)/C(=C/c1ccc(Cl)cc1)n1cncn1,62,-,?,-,-,73
C=CCN1C(=O)[C@@H](CC(=O)N2CCOCC2)[C@]2(C(=O)OCC)CCCCC/C=C/12,-,.,.,.,.,.
NC(=O)c1ccc(N2CCN(S(=O)(=O)c3ccccc3)CC2)c([N+](=O)[O-])c1,-,56,-,-,-,-
Cc1cccc(Oc2cc(NC(=O)c3ccccc3)cc([N+](=O)[O-])c2)c1,-,-,87,-,-,-
COCC1CCN(C(=O)c2cc(COc3cccc4cnccc34)on2)CC1,-,-,-,-,-,-
CCOc1ccccc1Nc1ccnc2cc(Cl)ccc12,-,-,-,-,-,-
Cc1nc2ncccn2c1-c1csc(Nc2ccc(S(N)(=O)=O)cc2)n1,-,-,-,-,-,-
CCCCCCCCNC(=O)C1CSCCS(=O)(=O)N1Cc1ccccc1 (stereo unspecified),-,.,.,.,.,.
Cc1cccc(Cn2cc(COC(=O)NCC(C)C)nn2)c1,-,.,.,.,.,.
C=CCN(CC#CC1=CCCCC1)CC1CC1,-,.,.,.,.,.
COc1ccc(OC)c(NC(=O)COC(=O)c2c3c(nc4ccccc24)CCCC3)c1,-,-,90,-,-,-
C/C(=N\Nc1ncnc2sc(C)c(C)c12)c1ccccn1,-,94,89,-,-,81
SMILES,SRC2 inh,Gli-Sufu block,Shn3 inh set2,NCOA1 inh,NR5A2 inv ag,SRC3 inh
CCOc1cc(CCNC(=O)c2cc3sccc3n2CC)ccc1OC,-,.,.,.,.,.
CN(C[C@H](Cc1ccccc1)N(C[C@H](c1ccccc1)N(CCc1ccccc1)N=O)N=O)N=O,-,-,87,-,-,-
CCCOc1ccc(/C=N/Nc2cc(N3CCOCC3)ncn2)c(O)c1,-,-,90,-,-,-
O=C(CSc1c2c(nc3ccc(Cl)cc13)CCCC2)N1CCN(C(=O)c2ccco2)CC1,-,-,93,-,-,-
CCCCN(CCCC)C(=O)CN(C)S(=O)(=O)c1ccc2c(c1)n(C)c(=O)c(=O)n2C,-,-,-,-,-,-
O=C(Nc1ccc2cn[nH]c2c1)c1c(Cl)cccc1Cl,-,-,-,-,-,-
CN(C)CC(CCC(CN(C)C)C(=O)c1ccccc1)C(=O)c1ccccc1 (stereo unspecified),.,-,97.7,-,-,-
CC(=O)NC(c1cc(Cl)c2cccnc2c1O)C(C)C (stereo unspecified),-,-,85.7,-,-,-
CC(=O)C(C(C)=O)c1c(Cl)c(O)c(O)c2c(C(=O)c3ccccc3)coc12,-,-,89,-,-,-
CCN(CC)C(=O)[C@H]1C[C@H](CC(=O)NC/C=C(\C)CCC=C(C)C)C(=O)N2CCc3c([nH]c4cc(CCC(=O)N(C)C)ccc34)[C@]12C,.,-,90,-,-,-
COc1ccc(Nc2nc(Nc3ccc(OC)cc3)nc(-n3[nH]c(=O)c(C)c3C)n2)cc1,-,-,81,-,-,-
Nn1c(SCC(=O)NC2CCCCC2)nnc1-c1cc(-c2ccc(Cl)cc2)n[nH]1,-,.,.,.,.,.
COc1cccc(C(=O)N2CCC(Oc3cccnc3)CC2)c1,-,.,.,.,.,.
COc1ccc(O)c(/C=N/NC(=S)Nc2cccc(S(=O)(=O)N(C)C)c2)c1,-,-,90,-,-,-
CC(=O)NCC(=O)NC1CCCc2c1cnn2-c1ccc(C(C)(C)C)cc1 (stereo unspecified),-,-,-,-,-,-
CCCCCOC(=O)c1[nH]c2c(c1C)C(=O)CC(c1ccco1)C2 (stereo unspecified),.,69,92,-,-,-
c1ccc2c(c1)OCCOCCOCCOCCOCCOc1ccccc1OCCOCCOCCO2,-,-,86,-,-,-
CC(=O)Nc1ccc(Cl)cc1C(=O)c1ccc[nH]1,-,.,-,-,-,-
C/C(=N/NC(=O)c1cccnc1)c1cccc(O)c1,-,.,.,.,.,.
COc1cc(NC(=O)COc2cc(O)c3c(c2)OC(C)(C)CC3=O)cc(OC)c1OC,-,70,86,-,-,-
O=C(Nc1nnc(-c2cccnc2)s1)c1cnc2ccccc2c1,-,.,.,.,.,.
CN(CCO)c1cc(Sc2nc3ccccc3s2)c2nonc2c1[N+](=O)[O-],-,-,87,-,-,-
O=C(CSc1nc2cc(Cl)ccc2s1)N1CCN(C(=O)c2ccco2)CC1,-,-,-,-,-,-
COc1ccc(CCNC(=O)c2ccc3c(c2)OCCO3)cc1,-,-,-,-,-,-
O=[N+]([O-])c1c(Nc2ccccn2)cc(Cl)c2nonc12,-,-,95.2,-,-,-
Cn1c(/C=C/c2ccc(Cl)cc2)c([N+](=O)[O-])c(=O)n(C)c1=O,-,-,-,-,-,61.8
